Test results from paper PMC4552634, “A New Set of Chemical Starting Points with Plasmodium falciparum Transmission-Blocking Potential for Antimalarial Drug Discovery” (PLoS ONE, 2015).
In all, about 13,000 compounds went through this assay and about 3,200 (25%) showed an effect of 50% or more. The list shows a part of the results.

Tested on: P. falciparum stage V gametocytes
Parameters: BacTiter-Glo ATP luminescence viability of purified stage V gametocytes in 384-well plates, per cent inhibition versus DMSO
Conditions: 48 h, 5 µM; inhibitor

Structure (SMILES) | % Inhibition [%]
CC(C)(C)C(C)(C)Cc1ccc(O)c(CN2CCN(c3ccccc3)CC2)c1 [TCMDC-125678] | -31.97
COc1ccc2nc(C)cc(NN=Cc3cccc([N+](=O)[O-])c3)c2c1 [TCMDC-123972] | 49.98
CCOc1ccc(CCCON2C(N)=NC(N)=NC2(C)C)cc1 [TCMDC-131754] | 18.76
CCCCC(NCC)c1ccc(OCCOc2ccc(C(CCCC)NCC)cc2)cc1 (stereo not drawn) [TCMDC-137612] | 115.6
CN(CCN)Cc1cccc(-c2cccc(-c3nc4ccc(F)cc4[nH]3)c2)c1 [TCMDC-132822] | 48.31
CC1CCN(c2nc(C(=O)Nc3ccc(F)cc3C(F)(F)F)c(C(C)C)s2)CC1 [TCMDC-134661] | -14.15
COc1ccccc1NC(=O)Nc1ccc(-c2ccc(-c3nc4cccc(C)c4[nH]3)s2)cc1 [TCMDC-133201] | -21.27
COc1ccc(CC2(c3ccc(F)cc3)N=C(N)N(CCCc3ccccc3)C2=O)cc1 (centres unmarked) [TCMDC-136462] | -20.11
O=C(/C=C/c1ccc(Cl)c(Cl)c1)NC1CCC(CN2CCC(Cc3cc4ccccc4[nH]3)CC2)CC1 (centres unmarked) [TCMDC-140232] | -17.26
c1ccc(CN2CCCN(c3ccc4c(c3)CCN(Cc3ccc(-c5ncc[nH]5)cc3)CC4)CC2)cc1 [TCMDC-136549] | 6.085
CCOc1ccccc1CNc1nccc(NCc2ccc(Cl)cc2Cl)n1 [TCMDC-135115] | 39.1
O=C(Nc1cc(Cl)cc(Cl)c1)Nc1ccnc2ccccc12 [TCMDC-139375] | 74.86
c1cncc(CNc2ncc(-c3ccsc3)c(-c3nccs3)n2)c1 [TCMDC-125368] | 23.89
CCCNC[C@@H](O)[C@H](Cc1ccccc1)NC(=O)c1cc2c3c(c1)c(CC)cn3CCS(=O)(=O)N2C [TCMDC-135863] | 78.77
CC(C)CNCc1cccc(-c2ccccc2CN(C(=O)NCCc2ccccc2)C2CCN(Cc3ccccc3)CC2)c1 [TCMDC-140608] | 89.6
CCNc1cc(C(=O)N[C@@H](Cc2ccccc2)[C@H](O)CN[C@H](C)C(C)(C)C)cc(N2CCCCS2(=O)=O)c1 [TCMDC-135194] | 4.242
O=C(Nc1ccc(CN2CCOCC2)cc1)c1ccc(-c2ccc(Br)cc2)o1 [TCMDC-123781] | -11.97
COc1ccccc1/C=C/C(=O)N(C)C1CCN(CCCCCNC(=O)/C=C/c2ccc(Cl)c(Cl)c2)C1 (stereo not drawn) [TCMDC-139996] | 13.3
Cn1nc(-c2ccc(CN[C@@H]3CCc4ccc(O)cc43)cc2)c2cnc(NCCCN3CCCC3)nc21 [TCMDC-135037] | 45.21
O=C(c1cc2cccc([N+](=O)[O-])c2[nH]1)N1CCC(CCN2CCC(c3c[nH]c4ccccc34)CC2)CC1 [TCMDC-139880] | 92.61
CC(C)c1ccc(NC(=O)c2ccc(CN3CCCN(Cc4cccc(O)c4)CC3)cc2)cc1 [TCMDC-136419] | -24.98

Structure (SMILES) | % Inhibition [%]
FC(F)(F)c1cccc(N2CCC(CN3CCC(c4c[nH]c5ccccc45)CC3)CC2)n1 [TCMDC-134280] | 19.45
NC1=NC(CCc2ccccc2)N(c2ccccc2)C(N)=N1 (centres unmarked) [TCMDC-131292] | 10.89
CS(=O)(=O)Nc1ccc(OCCCCCCOc2ccc(NS(C)(=O)=O)cc2)cc1 [TCMDC-137531] | 17.32
Cc1ccc2nc(Nc3ccc(Nc4nc5ccc(C)cc5[nH]4)c(C)c3)[nH]c2c1 [TCMDC-131952] | -70.19
Cc1ccc2nc(N(CCCn3ccnc3)C(=O)C=Cc3cccs3)sc2c1 [TCMDC-124927] | 1.025
N#Cc1cc(C(=O)c2cc(Cl)ccc2O)cn(-c2cccc(C(F)(F)F)c2)c1=O [TCMDC-124543] | 16.34
CS(=O)(=O)c1ccccc1CNC(=O)c1cccc(-c2ccc(-c3nc4cc(C(F)(F)F)ccc4[nH]3)cc2)c1 [TCMDC-132506] | -36.65
COc1ccc(CN(C)CCCc2ccc(NC(=O)Cc3ccc4nc(-c5ccccc5)ccc4c3)cc2)cc1OC [TCMDC-131845] | 17.3
CCCNCc1ccc(-c2ccc(CN(CC3CCCO3)C(=O)COc3ccccc3Cl)cc2)nc1 (stereo not drawn) [TCMDC-141542] | 45.23
COc1ccc(C)c(Nc2ccnc(Nc3cccc(-c4nc5ccccc5[nH]4)c3)n2)c1 [TCMDC-138696] | 21
COc1cc(Cc2cnc(N)nc2N)cc(OCCCc2cc(OCc3ccccc3)no2)c1OC [TCMDC-138084] | 0.05649
Cc1ncc([N+](=O)[O-])n1CCOC(=O)NC(Nc1ccc(Br)cc1)C(Cl)(Cl)Cl (centres unmarked) [TCMDC-124219] | 76.02
CC1(C)OC[C@]2(C)[C@@H](CC[C@]3(C)C4=CC(=O)CCC4CC[C@@H]23)O1 (stereo partly drawn) [TCMDC-137379] | 35.88
Nc1nc(Cc2ccc(Cl)cc2)nc(Cc2ccc(Cl)cc2)n1 [TCMDC-137497] | 78.01
O=C(Nc1ccc(OC2CCN(Cc3ccco3)C2)c(Cl)c1)c1ccc2ncccc2c1 (centres unmarked) [TCMDC-133987] | 24.52
Cc1cccc2[nH]c(-c3cccc(-c4cccc(NC(=O)NCc5ccccc5)c4)c3)nc12 [TCMDC-133159] | 13.2
COc1cc(F)c2nccc([C@@H](O)CN3CCC(NCc4ccc5c(n4)NC(=O)CS5)C(F)C3)c2c1 (stereo partly drawn) [TCMDC-141805] | -13.4
CC(O)C1CCCCN1C(=O)c1ccc(-c2cccc(-c3nc4cc(F)ccc4[nH]3)c2)cc1 (centres unmarked) [TCMDC-132333] | 18.43
FC(F)(F)c1ccc2c(NCCc3ccccc3)ccnc2c1 [TCMDC-138552] | -21.17
CC(C)C[C@@H](C(=O)N[C@H](C(=O)Nc1nccs1)C(C)(C)C)[C@H](CCC(F)(F)F)N(O)C=O [TCMDC-138178] | 1.039
